Several values for one entry are separate records, joined by “and”; a condition that tells them apart may be missing. Equal values may be shown once. Inconclusive results are not listed. Where a call stands in place of a potency, no number is given. Some structures have more than one record in an assay (separate samples or runs), and their calls can disagree. Activity calls are given as the source filed them. Calls follow the shape of the dose curve; as a rule, active = well fitted cell-killing curve with a large enough effect in the repeat runs; inconclusive = weak or mixed curves, or effect the other way; inactive = flat fitted curve, though single readings scatter.
assay: qHTS RealTime-Glo MT Cell Viability Assay in HEK293 cells - 32 hour (AID 1224868); details: RealTime-Glo luminescence; series mostly up to 76.8 µM; also: nearly all actives have a fitted effect of over 50% in size
Source text: National Center for Advancing Translational Sciences [NCATS]
NIH Chemical Genomics Center [NCGC]
U.S. Environmental Protection Agency [EPA]
National Institutes of Environmental Health Sciences [NIEHS]
National Toxicology Program [NTP]
U.S. Food and Drug Administration [FDA]
Measure of cell viability is critical in the cell-base assay. Analysis of cell viability is necessary for the characterization of cell responses to cytotoxic drugs and environmental stress. A RealTime-Glo MT Cell Viability Assay to monitor cell viability in real time of continues cell culture during 40 hours of compound treatment was used to screen Tox21 10K library compounds in Hek293 cells. The RealTime-Glo MT Cell Viability Assay is a nonlytic, homogeneous, bioluminescent method to measure cell viability in real time using a simple, plate-based method. The assay involves adding NanoLuc luciferase and a cell-permeant prosubstrate to cells in culture. Viable cells reduce the proprietary prosubstrate to generate a substrate for NanoLuc luciferase. This substrate diffuses from cells into the surrounding culture medium, where it is rapidly used by the NanoLuc Enzyme to produce a luminescent signal. The signal correlates with the number of viable cells, making the assay well suited for cytotoxicity studies.
Tox21 Assay Protocol Summary:
The mixture of Hek293 cell suspension and reagents were dispensed at 600cells/6 ul/well in 1536-well tissue culture treated black solid bottom plates using a Multidrop dispenser. After the assay plates were incubated at a 37 C/5% CO2 incubator for 5 hours, 23 nL of compounds dissolved in DMSO, positive and negative controls was transferred to the assay plate by a pintool work station. The plates were incubated at 37 C for 40 hours. The luminescence intensity were measured at 0h, 8h, 16h, 24h, 32h and 40h time points using ViewLux plate reader during compound treatment.
Potency is read from the fitted curve at half-maximal effect.

Row | Compound | Potency
1 | CCCCCCCCCCCCOS(=O)(=O)O | inactive
2 | CC[n+]1ccccc1 | inactive and 38.6 µM (active)
3 | CNC | inactive
4 | CCC[N+]1(C)CCCCC1 | inactive
5 | O=C(O)C(Cl)Cl | inactive
6 | O=[N+]([O-])O | inactive
7 | O=c1[nH]c(=O)n(Cl)c(=O)n1Cl | inactive
8 | CCCCCCCCCCCC(=O)O | inactive
9 | CCCC[N+]1(C)CCCCC1 | inactive
10 | O=c1nc(O)n(Cl)c(=O)n1Cl | inactive
11 | CCCCCCCCCCCCCC[P+](CCCCCC)(CCCCCC)CCCCCC | 3.91 µM (active) and 2.47 µM (active) and 1.95 µM (active)
12 | COP(=O)(OC)OC=C(Cl)Cl | inactive
13 | CN(C)[C@@H]1C(=O)C(C(N)=O)=C(O)[C@@]2(O)C(=O)C3=C(O)c4c(O)cccc4[C@@](C)(O)[C@H]3[C@H](O)[C@@H]12 | inactive
14 | O=P1(N(CCCl)CCCl)NCCCO1 (stereo not given) | inactive
15 | CCC(=O)C(CC(C)N(C)C)(c1ccccc1)c1ccccc1 (stereo not given) | 24.4 µM (active)
16 | CC(=O)[O][Hg][c]1ccccc1 | 306 nM (active) and 977 nM (active) and 239 nM (active)
17 | Cc1cc(-c2ccc(N)c(C)c2)ccc1N | inactive
18 | N#CS | inactive
19 | CCCn1cc[n+](C)c1 | inactive
20 | Oc1ccccc1-c1ccccc1 | inactive

Row | Compound | Potency
21 | CC(=O)O | inactive
22 | C[N+](C)(C)Cc1ccccc1 | inactive
23 | C1CCC(NC2CCCCC2)CC1 | inactive
24 | O=C(O)COc1ccc(Cl)cc1Cl | inactive
25 | CCCC[n+]1cccc(C)c1 | inactive
26 | O=C(O)CC(O)(CC(=O)O)C(=O)O | inactive
27 | CCCCn1cc[n+](C)c1C | inactive
28 | CCCCn1cc[n+](C)c1 | inactive
29 | CC[N+]1(C)CCCC1 | inactive and 21.9 µM (active)
30 | Nc1ccc(-c2ccc(N)c(Cl)c2)cc1Cl | 12.4 µM (active) and 18.2 µM (active) and 21.9 µM (active)
31 | CCCC[n+]1ccc(C)cc1 | inactive
32 | CC(Cl)(Cl)C(=O)O | inactive
33 | CCCC[n+]1ccccc1C | inactive
34 | OCCOc1ccccc1 | inactive
35 | COP(=O)(OC)C(O)C(Cl)(Cl)Cl (stereo not given) | inactive
36 | CCCCCCn1cc[n+](C)c1 | 19.7 µM (active) [middle of 5 runs]
37 | O=[N+]([O-])c1ccccc1O | inactive
38 | COc1ccc(N)cc1 | inactive
39 | CCC[N+]1(C)CCCC1 | inactive
40 | CC[N+](CC)(CC)CC | inactive

Source: PubChem BioAssay (Tox21)
